From PubChem BioAssay (Tox21)
Inconclusive results are not listed. The source made the active and inactive calls. Unless noted, the call rests on the fitted dose curve; in most records, active means well fitted curve in the direction sought with a large enough effect in the repeat runs; inconclusive means weak or mixed curves; inactive means no such curve, though single readings can be large; an effect the other way counts as inactive or inconclusive.

Columns and labels:
[1] = qHTS assay to test for compound auto fluorescence at 535 nm (green) in HEK293 cells (AID 720680)
[2] = qHTS assay to test for compound auto fluorescence at 460 nm (blue) in HEK293 cell free culture (AID 720681)
Outline: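 Blue fluorescence (Ex 405/Em 460 nm, triamterene-equivalent) was read immediately after pin transfer of compound or DMSO into medium (DMEM, 10% FBS) without cells.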

[3] = qHTS assay to test for compound auto fluorescence at 535 nm (green) in HEK293 cell free culture (AID 720682)
Outline: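 Read-out: 485/535 nm fluorescence intensity, calibrated against fluorescein. Medium only (DMEM + 10% FBS, no cells); test compound or DMSO vehicle added by pintool before plate reading.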

[4] = qHTS assay to test for compound auto fluorescence at 590 nm (red) in HEK293 cell free culture (AID 720683)
Outline: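 Red-channel autofluorescence of compounds in culture medium (DMEM, 10% FBS), no cells, measured at 540/590 nm. Rose Bengal sodium is the reference fluorophore for equivalence.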

[5] = qHTS assay to test for compound auto fluorescence at 590 nm (red) in HepG2 cell free culture (AID 720684)
Outline: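 Plate contents were MEM with 10% FBS plus test compound or DMSO, no cells. Fluorescence was recorded with 540 nm excitation and 590 nm emission.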

[6] = qHTS assay to test for compound auto fluorescence at 460 nm (blue) in HepG2 cell free culture (AID 720685)
Outline: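 Compound (23 nL) or DMSO pinned into cell-free MEM with 10% FBS; blue fluorescence read at 405/460 nm excitation/emission, expressed as auto-fluorescence equivalency to triamterene.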

[7] = qHTS assay to test for compound auto fluorescence at 535 nm (green) in HepG2 cell free culture (AID 720686)
[8] = qHTS assay to test for compound auto fluorescence at 460 nm (blue) in HepG2 cells (AID 720687)
Outline: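 Blue-channel autofluorescence (Ex/Em 405/460 nm, triamterene-equivalent) was measured after 1 hr compound exposure at 37 C, 5% CO2. Cells were HepG2, plated overnight at 37 C in MEM plus 10% FBS.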

[9] = target: Glucocorticoid receptor (Homo sapiens) (UniProt P04150); test: qHTS assay to identify small molecule agonists of the glucocorticoid receptor (GR) signaling pathway (AID 720691; active means well fitted activation curve with a large enough effect in the signal ratio in the repeat runs, not every such curve was filed as active; the % refers to the signal ratio)
Outline: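 GR-bla HeLa cells (beta-lactamase reporter under glucocorticoid response element) were plated 4 h at 37 C/5% CO2, given compounds in DMSO, and incubated 18 h at 37 C. LiveBLAzer B/G FRET substrate was added for 2 h at room temperature, then fluorescence intensity read.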

[10] = qHTS assay to identify small molecule antagonists of the glucocorticoid receptor (GR) signaling pathway - cell viability counter screen (AID 720693); further: nearly all actives have a fitted effect of over 55% in size
[11] = qHTS assay for identifying genotoxic compounds that show differential cytotoxicity against isogenic chicken DT40 cell lines with known DNA damage response pathways - wild type cell line (AID 743012); further: nearly all actives have a fitted effect of over 60% in size
Outline: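 Parental DNA repair-proficient DT40 cells, 300 per well, were pre-incubated ~0.5 h at 37 C/5% CO2, pin-dosed with compounds in DMSO, then incubated 40 h. Viability was read as CellTiter-Glo luminescence after 30 min at room temperature.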

[12] = qHTS assay for identifying genotoxic compounds that show differential cytotoxicity against isogenic chicken DT40 cell lines with known DNA damage response pathways - Rev3 mutant cell line (AID 743014); further: nearly all actives have a fitted effect of over 55% in size
[13] = qHTS assay for identifying genotoxic compounds that show differential cytotoxicity against isogenic chicken DT40 cell lines with known DNA damage response pathways - Rad54/Ku70 mutant cell line (AID 743015); further: nearly all actives have a fitted effect of over 60% in size
[14] = qHTS assay to identify small molecule antagonists of the androgen receptor (AR) signaling pathway - cell viability counter screen (AID 743033; further: nearly all actives have a fitted effect of over 45% in size)
[15] = qHTS assay to identify small molecule antagonists of the androgen receptor (AR) signaling pathway using the MDA cell line - cell viability counter screen (AID 743041; further: nearly all actives have a fitted effect of over 45% in size)
Outline: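 R1881-driven MDA-kb2 AR-luc cells, 3,000/well, were dosed with library compounds for 16 h; cell health came from CellTiter-Fluor fluorescence in the reporter wells.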

[16] = target: Glucocorticoid receptor (Homo sapiens) (UniProt P04150); test: qHTS assay to identify small molecule antagonists of the glucocorticoid receptor (GR) signaling pathway (AID 720692; active means well fitted inhibition curve with a large enough effect in the signal ratio in the repeat runs, not every such curve was filed as active; the % refers to the signal ratio)
Outline: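 GR-bla HeLa cells (beta-lactamase reporter under glucocorticoid response element) were pre-plated 4 h at 37 C, treated with compounds plus 5 nM dexamethasone (final) for 18 h, then read by LiveBLAzer B/G FRET fluorescence after 2 h.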

[17] = target: Androgen receptor (Homo sapiens) (UniProt P10275); test: qHTS assay to identify small molecule antagonists of the androgen receptor (AR) signaling pathway (AID 743035; active means well fitted inhibition curve with a large enough effect in the signal ratio in the repeat runs, not every such curve was filed as active; the % refers to the signal ratio)
Outline: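 HEK293 cells stably carrying a UAS-driven beta-lactamase reporter (AR-UAS-bla GripTite) were plated for 4 h at 37C, then given compound and the agonist R1881 and incubated 16 h. Reporter activity was read by LiveBLAzer B/G FRET fluorescence after 2 h at room temperature.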

[18] = target: Androgen receptor (Homo sapiens) (UniProt P10275); test: qHTS assay to identify small molecule agonists of the androgen receptor (AR) signaling pathway (AID 743036; active means well fitted activation curve with a large enough effect in the signal ratio in the repeat runs, with a control signal flat, not every such curve was filed as active; the % refers to the signal ratio)
Outline: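 HEK293 cells stably carrying a UAS-driven beta-lactamase reporter (GeneBLAzer AR-UAS-bla-GripTite) were plated at 2,000 cells/well, rested 4 h at 37C, then exposed to compounds in DMSO for 16 h. LiveBLAzer B/G FRET substrate was added for 2 h at room temperature; fluorescence read.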

[19] = target: Androgen receptor (Homo sapiens) (UniProt P10275); test: qHTS assay to identify small molecule agonists of the androgen receptor (AR) signaling pathway using the MDA cell line (AID 743040; further: nearly all actives have a fitted effect of over 20% in size)
Outline: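 After a 5 h incubation at 37C and 0% CO2, MDA-kb2 reporter cells were dosed with compounds in DMSO and kept 16 h under the same conditions. Luciferase activity was then read as luminescence with ONE-Glo.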

[20] = target: Androgen receptor (Homo sapiens) (UniProt P10275); test: qHTS assay to identify small molecule antagonists of the androgen receptor (AR) signaling pathway using the MDA cell line (AID 743042; further: nearly all actives have a fitted effect of over 55% in size)
Outline: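 Antagonist mode: compounds plus R1881 agonist added to MDA-kb2 AR-luc cells, incubated 16 h at 37C. Luciferase reporter luminescence quantified, with multiplexed CellTiter-Fluor readout for cell viability.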
On the % scale 0 is the no-effect control and ±100 the full control effect.

Sequence of Androgen receptor (Homo sapiens) (P10275 whole entry, looked up): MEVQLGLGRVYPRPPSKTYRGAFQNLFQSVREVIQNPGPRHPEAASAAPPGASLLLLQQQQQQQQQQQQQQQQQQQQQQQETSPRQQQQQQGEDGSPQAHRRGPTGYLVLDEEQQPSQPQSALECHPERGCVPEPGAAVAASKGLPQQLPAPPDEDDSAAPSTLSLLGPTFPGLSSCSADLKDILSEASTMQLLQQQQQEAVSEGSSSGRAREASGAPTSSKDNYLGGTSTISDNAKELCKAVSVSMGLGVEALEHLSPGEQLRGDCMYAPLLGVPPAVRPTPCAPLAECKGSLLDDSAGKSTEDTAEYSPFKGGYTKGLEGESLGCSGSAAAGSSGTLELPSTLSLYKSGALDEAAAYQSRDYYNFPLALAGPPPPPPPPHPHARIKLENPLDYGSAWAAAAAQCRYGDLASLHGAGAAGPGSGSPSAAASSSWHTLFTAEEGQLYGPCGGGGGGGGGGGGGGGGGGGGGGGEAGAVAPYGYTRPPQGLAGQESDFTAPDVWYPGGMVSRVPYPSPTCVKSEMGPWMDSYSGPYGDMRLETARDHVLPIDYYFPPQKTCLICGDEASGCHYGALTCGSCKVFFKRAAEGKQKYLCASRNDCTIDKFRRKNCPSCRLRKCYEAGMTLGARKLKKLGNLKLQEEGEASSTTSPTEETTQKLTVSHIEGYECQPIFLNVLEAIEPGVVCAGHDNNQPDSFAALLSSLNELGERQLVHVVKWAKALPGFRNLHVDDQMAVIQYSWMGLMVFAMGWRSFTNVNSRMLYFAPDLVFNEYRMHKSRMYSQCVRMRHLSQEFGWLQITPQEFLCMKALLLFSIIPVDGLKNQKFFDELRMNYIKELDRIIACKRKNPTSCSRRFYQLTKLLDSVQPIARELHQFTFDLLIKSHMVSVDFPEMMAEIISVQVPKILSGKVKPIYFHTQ
Sequence of Glucocorticoid receptor (Homo sapiens) (P04150 whole entry, looked up): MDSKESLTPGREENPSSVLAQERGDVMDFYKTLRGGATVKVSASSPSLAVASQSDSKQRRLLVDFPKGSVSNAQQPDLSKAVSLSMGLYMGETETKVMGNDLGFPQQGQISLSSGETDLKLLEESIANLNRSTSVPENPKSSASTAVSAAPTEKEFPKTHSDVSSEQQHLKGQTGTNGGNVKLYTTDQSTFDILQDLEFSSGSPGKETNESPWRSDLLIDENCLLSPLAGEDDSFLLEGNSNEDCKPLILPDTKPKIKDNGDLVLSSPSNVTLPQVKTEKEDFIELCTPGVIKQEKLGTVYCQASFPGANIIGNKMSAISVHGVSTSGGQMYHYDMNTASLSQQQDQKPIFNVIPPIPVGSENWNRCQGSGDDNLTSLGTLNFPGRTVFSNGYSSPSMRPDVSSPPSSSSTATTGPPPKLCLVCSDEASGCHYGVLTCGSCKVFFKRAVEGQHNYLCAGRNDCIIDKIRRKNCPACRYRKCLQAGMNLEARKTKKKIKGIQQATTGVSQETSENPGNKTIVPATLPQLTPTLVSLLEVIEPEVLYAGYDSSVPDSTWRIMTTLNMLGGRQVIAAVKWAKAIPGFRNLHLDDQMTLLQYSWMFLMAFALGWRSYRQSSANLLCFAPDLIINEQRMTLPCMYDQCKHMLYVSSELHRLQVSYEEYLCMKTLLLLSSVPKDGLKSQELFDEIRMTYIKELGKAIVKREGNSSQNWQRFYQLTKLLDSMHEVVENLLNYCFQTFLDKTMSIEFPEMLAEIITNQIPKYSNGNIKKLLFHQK

CCCCCC(=O)OCC
inactive: outcome [1] | outcome [2] | outcome [3] | outcome [4] | outcome [5] | outcome [6] | outcome [7] | outcome [8] | Potency [9] | Potency [10] | Potency [11] | Potency [12] | Potency [13] | outcome [14] | outcome [15]

CCC(C)N (stereo unspecified)
inactive: outcome [1] | outcome [2] | outcome [3] | outcome [4] | outcome [5] | outcome [6] | outcome [7] | outcome [8] | Potency [9] | Potency [10] | Potency [11] | Potency [12] | Potency [13] | outcome [14] | outcome [15]

CC(=O)OC(C)c1ccccc1 (stereo unspecified)
inactive: outcome [1] | outcome [2] | outcome [3] | outcome [4] | outcome [5] | outcome [6] | outcome [7] | outcome [8] | outcome [16] | Potency [10] | Potency [12] | Potency [13] | outcome [14] | outcome [15]

CCOC(=O)CCc1ccccc1
inactive: outcome [1] | outcome [2] | outcome [3] | outcome [4] | outcome [5] | outcome [6] | outcome [7] | outcome [8] | Potency [10] | Potency [11] | Potency [12] | Potency [13] | outcome [14] | outcome [15]

C1CCN2C[C@@H]3C[C@@H](CN4CCCC[C@@H]34)[C@H]2C1
inactive: fluorescence, % of fluorescein [1] -0.0731% [at 18.6 µM] | fluorescence, % of fluorescent control [2] 0.0698% [at 18.6 µM] | activity change [3] -0.022% [at 18.6 µM] | fluorescence, % of fluorescent control [4] 0.165% [at 18.6 µM] | fluorescence, % of Rose Bengal [5] -0.0423% [at 18.6 µM] | fluorescence, % of fluorescent control [6] 0.101% [at 18.6 µM] | fluorescence, % of fluorescein control [7] 0.104% [at 18.6 µM] | fluorescence, % of fluorescent control [8] -0.0841% [at 18.6 µM] | Potency [9] | outcome [16] | Potency [11] | Potency [12] | Potency [13] | outcome [14] | outcome [15]

NCCc1ccn[nH]1
inactive: fluorescence, % of fluorescein [1] -0.0168% [at 18.6 µM] | fluorescence, % of fluorescent control [2] -0.0158% [at 18.6 µM] | activity change [3] 0.0838% [at 18.6 µM] | fluorescence, % of fluorescent control [4] -0.0073% [at 18.6 µM] | fluorescence, % of Rose Bengal [5] 0.001% [at 18.6 µM] | fluorescence, % of fluorescent control [6] -0.0614% [at 18.6 µM] | fluorescence, % of fluorescein control [7] -0.0021% [at 18.6 µM] | fluorescence, % of fluorescent control [8] -0.0013% [at 18.6 µM] | outcome [16] | Potency [10] | Potency [11] | Potency [12] | Potency [13] | outcome [14] | Potency [17] | outcome [18] | outcome [19] | outcome [15] | outcome [20]

CC(=O)OCCCc1ccccc1
inactive: outcome [1] | outcome [2] | outcome [3] | outcome [4] | outcome [5] | outcome [6] | outcome [7] | outcome [8] | Potency [10] | Potency [11] | Potency [12] | Potency [13] | outcome [14] | outcome [15]

CCOC(=O)OCC/C(SC(=O)OCC)=C(\C)N(C=O)Cc1cnc(C)nc1N
inactive: outcome [1] | outcome [2] | outcome [3] | outcome [4] | outcome [5] | outcome [6] | outcome [7] | outcome [8] | Potency [9] | outcome [16] | Potency [11] | Potency [12] | outcome [14] | outcome [15]

CC(C)COC(=O)COc1ccc(Cl)cc1Cl
inactive: outcome [1] | outcome [2] | outcome [3] | outcome [4] | outcome [5] | outcome [6] | outcome [7] | outcome [8] | Potency [9] | outcome [16] | Potency [10] | outcome [14] | Potency [17] | outcome [18] | outcome [19] | outcome [15] | outcome [20]

CCNC(=O)/C=C/c1cccc(Br)c1
inactive: outcome [1] | outcome [2] | outcome [3] | outcome [4] | outcome [5] | outcome [6] | outcome [7] | outcome [8] | Potency [9] | Potency [10] | Potency [11] | Potency [12] | Potency [13] | outcome [14] | outcome [19] | outcome [15]

O=C1OC(=O)c2ccccc21
inactive: outcome [1] | outcome [2] | outcome [3] | outcome [4] | outcome [5] | outcome [6] | outcome [7] | outcome [8] | Potency [9] | Potency [10] | Potency [11] | Potency [12] | Potency [13] | outcome [14] | outcome [15]

CCCCC(CC)C(=O)OC(C)C (stereo unspecified)
inactive: outcome [1] | outcome [2] | outcome [3] | outcome [4] | outcome [5] | outcome [6] | outcome [7] | outcome [8] | Potency [9] | outcome [16] | Potency [11] | Potency [12] | Potency [13] | outcome [14] | outcome [15]

COCC(=O)Nc1c(I)c(C(=O)NCC(O)CO)c(I)c(C(=O)N(C)CC(O)CO)c1I (stereo unspecified)
inactive: fluorescence, % of fluorescein [1] -0.025% [at 18.6 µM] | fluorescence, % of fluorescent control [2] -0.0015% [at 18.6 µM] | activity change [3] 0.0796% [at 18.6 µM] | fluorescence, % of fluorescent control [4] 0.0121% [at 18.6 µM] | fluorescence, % of Rose Bengal [5] 0.0461% [at 18.6 µM] | fluorescence, % of fluorescent control [6] -0.109% [at 18.6 µM] | fluorescence, % of fluorescein control [7] -0.084% [at 18.6 µM] | fluorescence, % of fluorescent control [8] -0.143% [at 18.6 µM] | Potency [10] | Potency [11] | Potency [12] | Potency [13] | outcome [14] | Potency [17] | outcome [18] | outcome [19] | outcome [15] | outcome [20]
